For assay [1], the target named is T1, Ephrin type-B receptor 2 (Homo sapiens) (UniProt P29323).
T1 sequence (whole entry): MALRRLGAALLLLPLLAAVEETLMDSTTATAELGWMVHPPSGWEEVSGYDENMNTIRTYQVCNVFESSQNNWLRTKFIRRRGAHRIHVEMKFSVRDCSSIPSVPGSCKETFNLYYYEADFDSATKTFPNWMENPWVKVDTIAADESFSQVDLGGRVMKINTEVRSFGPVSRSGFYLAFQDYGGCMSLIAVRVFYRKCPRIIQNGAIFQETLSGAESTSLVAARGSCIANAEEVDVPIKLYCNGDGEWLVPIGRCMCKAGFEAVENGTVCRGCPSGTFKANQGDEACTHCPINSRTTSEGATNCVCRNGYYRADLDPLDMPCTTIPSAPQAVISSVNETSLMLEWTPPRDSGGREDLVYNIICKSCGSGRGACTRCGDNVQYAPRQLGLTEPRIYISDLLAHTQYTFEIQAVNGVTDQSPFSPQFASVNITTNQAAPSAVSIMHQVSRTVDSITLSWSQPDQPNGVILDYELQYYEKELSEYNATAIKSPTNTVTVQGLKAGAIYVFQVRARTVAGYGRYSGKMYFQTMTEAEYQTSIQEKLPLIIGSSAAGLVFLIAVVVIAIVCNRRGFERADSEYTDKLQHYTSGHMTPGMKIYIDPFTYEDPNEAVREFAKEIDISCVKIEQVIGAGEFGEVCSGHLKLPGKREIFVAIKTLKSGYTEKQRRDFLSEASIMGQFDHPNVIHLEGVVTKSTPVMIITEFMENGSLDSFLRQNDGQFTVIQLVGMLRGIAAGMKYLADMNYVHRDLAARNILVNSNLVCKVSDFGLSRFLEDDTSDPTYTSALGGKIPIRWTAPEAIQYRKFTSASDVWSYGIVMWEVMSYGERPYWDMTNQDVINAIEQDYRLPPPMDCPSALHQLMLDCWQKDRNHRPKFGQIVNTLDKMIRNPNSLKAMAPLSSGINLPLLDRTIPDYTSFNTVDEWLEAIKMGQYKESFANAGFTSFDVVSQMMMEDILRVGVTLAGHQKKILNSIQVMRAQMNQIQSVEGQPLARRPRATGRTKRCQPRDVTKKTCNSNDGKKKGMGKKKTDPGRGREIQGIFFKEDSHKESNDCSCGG
To be noted: at 1 µM.

Assay [2] addresses T2, Ephrin type-B receptor 3 (Homo sapiens) (UniProt P54753).
T2 sequence (whole entry): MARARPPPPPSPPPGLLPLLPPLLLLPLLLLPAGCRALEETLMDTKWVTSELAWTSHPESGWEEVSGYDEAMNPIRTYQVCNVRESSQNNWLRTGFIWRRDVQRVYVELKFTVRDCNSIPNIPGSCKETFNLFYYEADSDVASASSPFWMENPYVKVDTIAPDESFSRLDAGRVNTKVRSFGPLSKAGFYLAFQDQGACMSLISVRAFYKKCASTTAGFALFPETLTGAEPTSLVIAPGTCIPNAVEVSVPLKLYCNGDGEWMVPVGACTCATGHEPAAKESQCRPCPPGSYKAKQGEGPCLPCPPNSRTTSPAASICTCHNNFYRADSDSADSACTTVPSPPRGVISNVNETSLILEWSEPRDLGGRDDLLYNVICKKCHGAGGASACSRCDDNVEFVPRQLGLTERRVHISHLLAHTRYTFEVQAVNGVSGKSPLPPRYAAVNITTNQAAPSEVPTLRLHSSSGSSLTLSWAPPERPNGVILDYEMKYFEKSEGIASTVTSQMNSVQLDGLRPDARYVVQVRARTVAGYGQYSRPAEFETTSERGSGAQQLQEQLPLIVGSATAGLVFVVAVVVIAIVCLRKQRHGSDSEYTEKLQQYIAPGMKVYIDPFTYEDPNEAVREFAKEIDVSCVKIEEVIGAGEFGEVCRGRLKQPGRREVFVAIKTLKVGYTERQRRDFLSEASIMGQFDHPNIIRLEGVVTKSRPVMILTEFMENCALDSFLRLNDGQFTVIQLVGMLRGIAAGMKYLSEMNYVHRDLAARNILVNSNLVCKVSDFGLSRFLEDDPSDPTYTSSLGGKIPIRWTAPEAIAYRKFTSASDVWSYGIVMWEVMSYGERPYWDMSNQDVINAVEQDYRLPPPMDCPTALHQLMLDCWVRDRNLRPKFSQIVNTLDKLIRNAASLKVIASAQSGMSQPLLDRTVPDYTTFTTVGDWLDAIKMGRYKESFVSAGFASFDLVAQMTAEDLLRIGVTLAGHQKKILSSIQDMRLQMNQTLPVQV
Conditions: at 0.1 µM.

Assay [3] has as its target T2, Ephrin type-B receptor 3 (Homo sapiens). To be noted: at 1 µM.
Assay [4] concerns the target T3, Ephrin type-B receptor 4 (Homo sapiens) (UniProt P54760).
T3 sequence (whole entry): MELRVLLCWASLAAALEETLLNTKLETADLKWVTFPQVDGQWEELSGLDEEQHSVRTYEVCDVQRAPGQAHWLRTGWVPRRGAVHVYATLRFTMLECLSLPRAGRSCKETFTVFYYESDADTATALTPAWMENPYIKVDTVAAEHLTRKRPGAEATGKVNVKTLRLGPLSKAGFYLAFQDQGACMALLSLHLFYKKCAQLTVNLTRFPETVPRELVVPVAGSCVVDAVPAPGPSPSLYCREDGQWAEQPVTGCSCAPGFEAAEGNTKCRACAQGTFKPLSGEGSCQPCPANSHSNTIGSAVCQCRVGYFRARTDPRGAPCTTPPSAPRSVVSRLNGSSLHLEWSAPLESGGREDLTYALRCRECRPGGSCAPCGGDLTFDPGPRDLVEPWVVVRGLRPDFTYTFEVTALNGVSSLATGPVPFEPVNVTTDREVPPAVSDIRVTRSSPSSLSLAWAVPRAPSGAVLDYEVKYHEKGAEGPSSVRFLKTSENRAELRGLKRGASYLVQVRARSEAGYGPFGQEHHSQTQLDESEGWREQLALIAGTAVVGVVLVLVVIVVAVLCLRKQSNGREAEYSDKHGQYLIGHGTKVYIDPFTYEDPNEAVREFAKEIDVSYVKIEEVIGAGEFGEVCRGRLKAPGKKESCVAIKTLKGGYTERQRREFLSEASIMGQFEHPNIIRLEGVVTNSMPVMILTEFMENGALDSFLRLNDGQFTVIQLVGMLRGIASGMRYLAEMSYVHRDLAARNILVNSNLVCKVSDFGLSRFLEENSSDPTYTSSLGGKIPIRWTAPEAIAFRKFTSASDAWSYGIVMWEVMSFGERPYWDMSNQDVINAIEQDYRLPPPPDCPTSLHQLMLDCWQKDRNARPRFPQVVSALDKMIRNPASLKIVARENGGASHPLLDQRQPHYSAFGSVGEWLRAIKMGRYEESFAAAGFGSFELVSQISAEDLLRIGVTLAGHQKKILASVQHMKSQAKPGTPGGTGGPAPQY
Conditions: at 0.1 µM.

In assay [5] the target is T3, Ephrin type-B receptor 4 (Homo sapiens). To be noted: at 1 µM.
Assay [6] addresses Receptor tyrosine-protein kinase erbB-2 (Homo sapiens) (UniProt P04626). Conditions: at 0.1 µM.
Assay [7] has the same target. To be noted: at 1 µM.
Assay [8] concerns the target Receptor tyrosine-protein kinase erbB-4 (Homo sapiens) (UniProt Q15303). To be noted: at 0.1 µM.
The target is the same in assay [9]. To be noted: at 1 µM.
Assay [10] addresses Tyrosine-protein kinase Fer (Homo sapiens) (UniProt P16591). Conditions: at 0.1 µM.

Broadly, the inhibition is the relative decrease from the control value, in per cent.

Receptor tyrosine-protein kinase erbB-4 (Homo sapiens), sequence (Q15303 whole entry): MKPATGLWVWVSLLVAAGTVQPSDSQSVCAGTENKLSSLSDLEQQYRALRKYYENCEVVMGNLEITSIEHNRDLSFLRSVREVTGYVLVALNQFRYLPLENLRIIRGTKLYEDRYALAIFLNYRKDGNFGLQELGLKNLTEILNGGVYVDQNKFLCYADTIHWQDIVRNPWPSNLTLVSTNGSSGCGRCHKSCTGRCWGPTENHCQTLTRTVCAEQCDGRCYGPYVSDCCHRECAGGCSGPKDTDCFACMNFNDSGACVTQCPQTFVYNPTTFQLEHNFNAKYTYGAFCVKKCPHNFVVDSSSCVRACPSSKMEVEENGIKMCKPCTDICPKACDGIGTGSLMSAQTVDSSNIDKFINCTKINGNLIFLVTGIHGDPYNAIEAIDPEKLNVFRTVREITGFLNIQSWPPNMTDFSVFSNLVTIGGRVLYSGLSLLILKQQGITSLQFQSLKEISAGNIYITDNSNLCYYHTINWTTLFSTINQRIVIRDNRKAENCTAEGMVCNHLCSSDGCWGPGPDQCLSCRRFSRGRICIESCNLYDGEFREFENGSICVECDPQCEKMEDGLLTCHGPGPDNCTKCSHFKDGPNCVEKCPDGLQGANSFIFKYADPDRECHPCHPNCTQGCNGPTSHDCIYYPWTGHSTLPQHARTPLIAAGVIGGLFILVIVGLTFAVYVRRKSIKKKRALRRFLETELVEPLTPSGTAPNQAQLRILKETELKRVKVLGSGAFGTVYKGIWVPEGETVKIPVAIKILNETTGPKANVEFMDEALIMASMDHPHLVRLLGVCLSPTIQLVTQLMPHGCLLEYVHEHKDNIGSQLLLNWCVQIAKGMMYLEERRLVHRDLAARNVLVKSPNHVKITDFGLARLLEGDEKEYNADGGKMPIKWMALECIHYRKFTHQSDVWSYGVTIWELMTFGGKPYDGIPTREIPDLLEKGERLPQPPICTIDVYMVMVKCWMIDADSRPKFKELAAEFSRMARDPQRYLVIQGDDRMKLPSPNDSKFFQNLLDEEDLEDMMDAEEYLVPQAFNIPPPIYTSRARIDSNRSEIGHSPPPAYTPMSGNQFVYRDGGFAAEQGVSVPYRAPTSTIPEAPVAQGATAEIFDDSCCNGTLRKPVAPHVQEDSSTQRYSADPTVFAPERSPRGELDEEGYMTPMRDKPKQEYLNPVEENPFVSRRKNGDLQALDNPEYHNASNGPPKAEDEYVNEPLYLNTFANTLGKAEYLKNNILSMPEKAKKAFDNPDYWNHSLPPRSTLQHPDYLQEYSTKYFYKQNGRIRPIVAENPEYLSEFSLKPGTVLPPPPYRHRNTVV
Receptor tyrosine-protein kinase erbB-2 (Homo sapiens), sequence (P04626 whole entry): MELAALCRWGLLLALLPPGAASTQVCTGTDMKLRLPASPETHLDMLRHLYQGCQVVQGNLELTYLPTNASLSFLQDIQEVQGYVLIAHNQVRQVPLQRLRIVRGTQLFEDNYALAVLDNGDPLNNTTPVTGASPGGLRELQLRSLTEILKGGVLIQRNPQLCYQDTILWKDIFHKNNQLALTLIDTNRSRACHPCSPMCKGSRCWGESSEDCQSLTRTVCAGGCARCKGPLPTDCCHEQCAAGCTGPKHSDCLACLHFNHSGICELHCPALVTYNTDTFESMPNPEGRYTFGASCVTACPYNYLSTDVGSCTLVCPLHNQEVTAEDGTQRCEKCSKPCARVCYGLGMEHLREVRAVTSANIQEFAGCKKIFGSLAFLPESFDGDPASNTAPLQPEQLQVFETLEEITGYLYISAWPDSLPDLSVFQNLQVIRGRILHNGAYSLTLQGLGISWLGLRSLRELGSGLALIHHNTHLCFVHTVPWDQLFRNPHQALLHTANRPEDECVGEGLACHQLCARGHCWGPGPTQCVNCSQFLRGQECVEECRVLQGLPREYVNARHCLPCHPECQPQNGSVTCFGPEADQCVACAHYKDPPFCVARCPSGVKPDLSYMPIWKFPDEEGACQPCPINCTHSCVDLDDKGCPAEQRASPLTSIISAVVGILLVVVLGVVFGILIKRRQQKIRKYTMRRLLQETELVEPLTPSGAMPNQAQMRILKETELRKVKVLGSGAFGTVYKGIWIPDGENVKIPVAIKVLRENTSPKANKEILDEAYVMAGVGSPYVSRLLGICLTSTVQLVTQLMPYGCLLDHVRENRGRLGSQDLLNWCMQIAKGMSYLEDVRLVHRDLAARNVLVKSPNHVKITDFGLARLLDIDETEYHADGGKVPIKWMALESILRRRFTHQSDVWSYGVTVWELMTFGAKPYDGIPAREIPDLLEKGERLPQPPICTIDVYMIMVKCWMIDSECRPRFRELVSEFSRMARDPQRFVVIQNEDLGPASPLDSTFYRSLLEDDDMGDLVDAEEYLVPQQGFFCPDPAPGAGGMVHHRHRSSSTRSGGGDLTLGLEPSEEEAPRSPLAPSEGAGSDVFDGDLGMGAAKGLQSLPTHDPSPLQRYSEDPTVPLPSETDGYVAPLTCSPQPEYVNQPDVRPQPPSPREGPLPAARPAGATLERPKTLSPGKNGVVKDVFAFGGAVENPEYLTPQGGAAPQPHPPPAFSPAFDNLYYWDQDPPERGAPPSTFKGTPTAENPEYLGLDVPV
Tyrosine-protein kinase Fer (Homo sapiens), sequence (P16591 whole entry, looked up): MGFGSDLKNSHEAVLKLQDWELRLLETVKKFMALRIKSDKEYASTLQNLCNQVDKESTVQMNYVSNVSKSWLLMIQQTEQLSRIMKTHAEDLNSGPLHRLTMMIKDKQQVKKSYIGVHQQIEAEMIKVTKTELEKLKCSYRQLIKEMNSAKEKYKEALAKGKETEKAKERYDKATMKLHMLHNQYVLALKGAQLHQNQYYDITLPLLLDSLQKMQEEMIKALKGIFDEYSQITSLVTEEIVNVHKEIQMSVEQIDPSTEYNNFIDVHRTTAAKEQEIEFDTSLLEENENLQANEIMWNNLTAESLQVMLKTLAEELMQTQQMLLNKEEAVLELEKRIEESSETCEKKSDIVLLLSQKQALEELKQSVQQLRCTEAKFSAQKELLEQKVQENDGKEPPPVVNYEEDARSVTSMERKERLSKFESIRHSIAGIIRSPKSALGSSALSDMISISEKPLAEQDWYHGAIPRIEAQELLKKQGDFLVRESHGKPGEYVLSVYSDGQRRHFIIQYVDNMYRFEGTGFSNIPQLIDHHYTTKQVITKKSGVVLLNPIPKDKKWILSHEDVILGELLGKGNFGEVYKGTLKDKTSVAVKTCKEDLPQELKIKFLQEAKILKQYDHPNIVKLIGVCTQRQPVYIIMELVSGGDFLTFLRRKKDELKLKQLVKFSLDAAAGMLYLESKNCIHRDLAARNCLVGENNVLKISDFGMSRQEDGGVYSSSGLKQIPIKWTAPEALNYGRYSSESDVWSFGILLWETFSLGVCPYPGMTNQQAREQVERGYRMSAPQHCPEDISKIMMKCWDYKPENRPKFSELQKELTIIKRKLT

`O=C(Nc1ccc(Oc2ccc3[nH]c(NC(=O)c4ccco4)nc3c2)cc1)Nc1cc(C(F)(F)F)ccc1F`: the inhibition in assay [1] was 78.3%; in assay [2], 2.25%; in assay [3], 24.2%; in assay [4], 8.82%; in [5], 63.8%; in assay [6], -0.1%. Besides, the inhibition in assay [7] is -0.1%; in [8] it was -1.74%; in [9], -5.16%; in assay [10], 3.08%.

With `Cc1ccc2c(-c3ccnc(Nc4ccc5c(c4)OCCO5)n3)c(-c3ccc(C(F)(F)F)cc3)nn2n1`, the inhibition was 1.37% in assay [1]; -0.21% in assay [2]; 2.22% in assay [3]; -1.12% in [4]; 1.46% in [5]; 2.13% in assay [6]. Moreover, the inhibition in assay [7] came out at 4.1%; in [8], 3.46%; in assay [9], 16.3%; in assay [10], 0.5%.

On to `CC(C)c1ccc2c(c1)NC(=O)/C2=N/Nc1ccc(S(N)(=O)=O)cc1`, for which the inhibition in [1] was 3.71%; in assay [2] it was 0.49%; in assay [3], 1.76%; in assay [4], 1.07%; in assay [5], 0.29%; in assay [6], 3%. Further, the inhibition in [7] worked out at 2.17%; in [8], 1.45%; in [9], 2.39%; in assay [10], 0.16%.

Consider `COc1cc2ncnc(Nc3ccc(C)c(O)c3)c2cc1OC`, for which the inhibition in assay [1] is 41.4%; in [2], 6.58%; in [3] it was 2.9%; in assay [4], 8.74%; in [5] it was 36.9%; in [6], 7.8%. Further, the inhibition was found to be 26.3% in assay [7], 31.7% in assay [8], 68.7% in assay [9] and 4.24% in assay [10].

As to `Cc1nc(-c2ccccc2)n2nc(NCCCN3CCOCC3)ncc12`, the inhibition in assay [1] was 7.29%; in assay [2] it was 2.93%; in assay [3], 3.76%; in [4] it was 1.32%; in [5], 4.69%; in assay [6], 1.95%. The inhibition in assay [7] is 5.51%; in [8] it was 5.53%; in assay [9] it was 11.3%; in assay [10] it was 1.34%.

For the molecule `COC(=O)c1cncc(/C=C/c2c(C)cc(O)cc2C)c1`, the inhibition turned out to be 56.4% in assay [1]; 6.09% in assay [2]; 11.8% in assay [3]; 6.99% in assay [4]; 38.7% in assay [5]; 1.31% in [6]. The inhibition was 2.82% in assay [7], 7.72% in assay [8], 10% in assay [9] and 2.19% in assay [10].

On to `CS(=O)(=O)CCNCc1nc(-c2ccc3ncnc(Nc4ccc(OCc5cccc(C(F)(F)F)c5)cc4)c3c2)cs1`, for which the inhibition in assay [1] is 6.37%; in assay [2], 2.8%; in assay [3], 3.98%; in [4], -1.44%; in assay [5] it was 2.09%; in assay [6], 4.71%. In addition, the inhibition worked out at 4.32% in assay [7], 6.42% in [8], 25.6% in assay [9] and 3.78% in [10].

With `COc1cccc(-n2ncc3c(N/N=C/c4ccc(S(C)(=O)=O)cc4)ncnc32)c1`, the inhibition in assay [1] is 11.5%; in assay [2] it was -0.24%; in assay [3] it was -2.08%; in assay [4] it was -0.79%; in assay [5] it was 6.93%; in [6], 2.7%. Further, the inhibition in assay [7] was 3.96%; in assay [8], 7.91%; in [9], 7.9%; in assay [10], 1.13%.

For the origin of these results see ChEMBL document CHEMBL1961873, “Compounds: GSK PKIS; Assays: Nanosyn kinase panel” (2012).
